Statin myotox sup: suppression of simvastatin myotoxicity | C2C12 myotubes + simvastatin, ATP luminescence, 48 h; scaled: DMSO 0, geranylgeraniol control 100 | rescue of ATP level, % at 7.49 µM | actives 0.78% (n = 330,000);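 active means mean ATP rescue above about 67%, or every replicate alone reaching that limit, limit read from the data, passing the limit was not always enough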;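 further: myotubes were challenged with 10 µM simvastatin during compound exposure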
PglD inh: blocks C. jejuni PglD acetyltransferase activity. purified PglD enzyme, DTNB colorimetric CoA detection. inhibition, % at 12.5 µM. actives 0.098% (n = 360,000). AID 602405; in the data active means inhibition above about 16%, passing the limit was not always enough
miR-122 sensor: miR-122 inhibition in Huh7 cells. activation (reporter increase), % at 12.5 µM. actives 0.3% (n = 340,000). Huh7 miR-122 Renilla luciferase sensor, 48 h; neutral wells = 0, positive control = 100. AID 602342;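 active means mean replicate activation score at least 90 and every replicate individually at or above 90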;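 further: higher luciferase means less miR-122 activity so hits act as miR-122 inhibitors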
NSD2 HMT inh: blocks human histone methyltransferase NSD2. actives 0.54% (n = 310,000). inhibition, % at 12.5 µM. NSD2 peptide methylation, AlphaScreen, 120 min; in the data active means inhibition above about 50%
Active calls of the source: *; . = no result shown; ! = not confirmed by another sample; [ ] = dose if it differs, or a comment. Sampled rows, rich in hits. Any-hit rate of the full collection: about 1.2%.

SMILES | Statin myotox sup | PglD inh | miR-122 sensor | NSD2 HMT inh
Fc1cccc(-c2c(-c3ccccc3)ncc3cc(F)ccc23)c1 | 23 | -2 | 0 | .
COc1ccc(S(=O)(=O)N(C)C[C@@H]2Oc3ccc(NC(=O)Nc4c(C)noc4C)cc3C(=O)N([C@H](C)CO)C[C@H]2C)cc1 | 14 | 0 | 1[16.7 µM] | .
C/C=C/c1ccc2c(c1)O[C@H](CN(C)C(=O)NCCC)[C@@H](C)CN([C@H](C)CO)S2(=O)=O | 11 | 2 | 23[16.7 µM] | .
C[C@H]1CN([C@@H](C)CO)C(=O)CCCn2cc(nn2)CO[C@H]1CN(C)Cc1ccc2c(c1)OCCO2 | 1 | 1 | 8[16.7 µM] | .
O=C(Cc1ccccc1)N1CC[C@@H]2[C@@H](CO)Nc3ccc(-c4cccc(F)c4)cc3[C@@H]21 | -5 | 0 | 109*[16.7 µM] | .
COc1ccc(S(=O)(=O)Nc2cc(Cl)ccc2OC)cc1 | -49 | 2 | 138* | -5
CCCC(=O)NC(=S)Nc1ccc(S(=O)(=O)Nc2ccc(OCC)cc2)cc1 | -21 | 2 | 181* | -2
COC(=O)C1=C(C)N=C2SC(C)C(=O)N2C1c1cccs1 (configuration not stated) | 121* | 0 | 5 | 0
CC(O)CNCCCOc1cccc(Oc2ccccc2)c1 (configuration not stated) | . | 4 | . | 3
O=C(CN1C(=O)/C(=C\c2ccco2)SC1=S)Nc1ccc(O)cc1C(=O)O | 96* | -2 | -2 | .
CC(C)NC(=O)Nc1ccc2c(c1)C(=O)N([C@@H](C)CO)C[C@H](C)[C@H](CN(C)Cc1ccc3c(c1)OCO3)OCCCC[C@@H](C)O2 | . | 2 | 11[16.7 µM] | .
CCOC(=O)c1sc(Nc2ccccc2)nc1C | -9 | -1 | 8 | .
C[C@H](CO)N1C[C@H](C)[C@@H](CN(C)S(=O)(=O)c2ccc(Cl)cc2)Oc2c(NC(=O)C3CCCCC3)cccc2C1=O | 143* | 0 | 27[16.7 µM] | .
Cc1ccc(S(=O)(=O)N(C)C[C@@H]2Oc3ccc(NC(=O)Nc4ccc(C(F)(F)F)cc4)cc3CC(=O)N([C@H](C)CO)C[C@@H]2C)cc1 | -177 | 5 | 123*[16.7 µM] | .
C[C@@H]1CCCCO[C@@H](CN(C)S(=O)(=O)c2cccs2)[C@H](C)CN([C@H](C)CO)C(=O)c2cc(NC(=O)NC3CCCCC3)ccc2O1 | . | -1 | -12[16.7 µM] | .
CC(=O)Nc1cccc(Nc2nc(-c3ccccc3F)nc3ccccc23)c1 | 106* | 8 | -2 | -5
CCOC(=O)N(C)C[C@H]1OCc2ccccc2-c2ccccc2C(=O)N([C@@H](C)CO)C[C@H]1C | 6 | -2 | . | .
Cc1ccc(S(=O)(=O)Nc2ccc3c(c2)C(=O)N([C@H](C)CO)C[C@@H](C)[C@@H](CN(C)C(=O)NC2CCCCC2)OCCCC[C@H](C)O3)cc1 | . | -2 | 6[16.7 µM] | .
COc1cc(-c2nc3ccc(C)cn3c2NCc2ccccc2)ccc1-c1cccc(Cl)c1 | -2 | -5 | 7 | .
C[C@@H]1CN([C@H](C)CO)C(=O)Cc2cc(NC(=O)CCCCCC(=O)Nc3ccccc3N)ccc2O[C@@H]1CN(C)Cc1ccc(Oc2ccccc2)cc1 | 27 | 2 | -7[16.7 µM] | .
CNC[C@@H]1Oc2cc(-c3ccccc3F)ccc2S(=O)(=O)N([C@@H](C)CO)C[C@H]1C | -16 | 2 | 2[16.7 µM] | .
CCN1CCN(C2=C(NS(=O)(=O)c3ccc(Br)cc3)C(=O)c3ccccc3C2=O)CC1 | -19 | 2 | 4 | 90*
COc1ccc(S(=O)(=O)Nc2ccc3c(c2)CC(=O)N([C@H](C)CO)C[C@@H](C)[C@H](CN(C)Cc2ccc(Cl)c(Cl)c2)O3)cc1 | 110* | -3 | -24[16.7 µM] | .
COCCOCCn1c(CCCO)nc2ccccc21 | 82* | -6 | -4 | 4
C[C@H]1CCCCO[C@@H](CN(C)S(=O)(=O)c2cccs2)[C@@H](C)CN([C@@H](C)CO)C(=O)c2cc(NS(=O)(=O)c3ccccc3)ccc2O1 | . | 4 | -3[16.7 µM] | .
SMILES | Statin myotox sup | PglD inh | miR-122 sensor | NSD2 HMT inh
Cc1cc2c(c(=O)n1CCN(C)C)C(c1ccccc1Br)C(C#N)=C(N)O2 (configuration not stated) | 90* | . | 4 | -5
CCOc1ccc(NS(=O)(=O)c2ccc(C(=O)N(C)CC(=O)Nc3ccc(OC)cc3)cc2)cc1 | . | . | . | 1
CCc1ccc(NC(=O)C2CC(=O)N=C(N)S2)cc1 (configuration not stated) | 2 | -1 | -4 | -2
O=C(C/C=N/OCc1c(Cl)cccc1Cl)c1cnc(-c2ccccc2)s1 | 108* | -4 | 1 | 1
CCN(CC(=O)Nc1ccc(OC)cc1)C(=O)c1ccc(NS(=O)(=O)c2ccc(C(C)=O)cc2)cc1 | . | . | 6 | 3
Cc1cc(C)c(C#N)c(N2CCCC(C(N)=O)C2)n1 (configuration not stated) | 170* | -4 | -16 | 1
CN1C(=O)c2cccc3c(S(=O)(=O)NCc4ccco4)ccc1c23 | 110* | -2 | 56 | 1
N=C1CCC(=N)c2c1c(O)c1ccccc1c2O | -4 | . | -2 | 66*
CN(C)C(=O)C[C@H]1C=C[C@H](NC(=O)NC2CCCCC2)[C@@H](CO)O1 | -1 | 5 | -4[16.7 µM] | .
Cc1noc(C)c1NC(=O)Nc1cccc2c1O[C@@H](CN(C)S(=O)(=O)c1ccccc1)[C@@H](C)CN([C@@H](C)CO)C2=O | -13 | . | 1[16.7 µM] | .
Cc1ccc(C(=O)O/N=C/c2c(C(F)(F)F)nn(C)c2Sc2ccc(Cl)cc2)cc1 | 116* | -3 | 0 | 5
O=C1/C(=C/C=C/c2ccco2)SC(=S)N1NS(=O)(=O)c1ccccc1 | . | 6 | -6 | 119*
C[C@@H]1CN([C@@H](C)CO)C(=O)Cc2cc(NC(=O)CCC(F)(F)F)ccc2O[C@H]1CN(C)Cc1ccc(Oc2ccccc2)cc1 | 87* | -1 | -15[16.7 µM] | .
CC1(C)NC(=O)N(CC(O)Cn2nnc3ccccc32)C1=O (configuration not stated) | 131* | 2 | -9 | 0
COC(=O)c1ccc(COn2c(=O)c(C)[n+]([O-])c3ccccc32)cc1 | 2 | 7 | -10 | -1
Cc1ccc(S(=O)(=O)Nc2cccc3c2O[C@H](CN(C)Cc2ccc(C(=O)Nc4ccccc4N)cc2)[C@H](C)CN([C@H](C)CO)C3=O)cc1 | 23 | 11 | 189*[16.7 µM] | .
COc1ccc(CC(=O)Nc2cc(C)on2)cc1OC | 111* | -5 | -9 | 0
C[C@@H]1CN([C@H](C)CO)C(=O)Cc2cc(NC(=O)CCCCCC(=O)Nc3ccccc3N)ccc2O[C@@H]1CN(C)Cc1ccc(-c2ccccc2)cc1 | 29 | 0 | -14[16.7 µM] | .
CCN(CC)CCCN(Cc1cc2cc3c(cc2[nH]c1=O)OCO3)C(=O)Nc1ccccc1OC | . | . | 2 | 8
CCCCNC(=O)c1cc2nc3c(c(C(F)(F)F)n2n1)CCc1ccccc1-3 | 76* | -1 | -6 | 0
CCCCOc1ccc(CSC(CC(=O)O)C(=O)O)cc1 (configuration not stated) | . | -1 | 0 | -3
CCN(CC)C(=O)C(=O)N/N=C/c1ccc(Br)cc1 | 89* | -1 | -3 | -1
CO[C@@H]1CN(C)C(=O)c2ccc(NC(=O)c3ccccc3F)cc2OC[C@H](C)N(CC2CCOCC2)C[C@@H]1C | -12 | 2 | . | .
CC(C)(C)C(=O)COC(=O)C1CC(=O)N(c2ccccc2)C1 (configuration not stated) | -7 | 2 | -4 | -2
CO[C@H]1CC[C@H]2CCOc3ccc(C#N)cc3C(=O)N(C)C[C@H](OC)[C@@H](C)C(=O)N(C)C[C@@H]1O2 | -4 | 1 | . | .
COc1ccc(CN(C)C[C@H]2Oc3c(NC(=O)Nc4ccc(C(F)(F)F)cc4)cccc3C(=O)N([C@H](C)CO)C[C@@H]2C)cc1 | -14 | 8 | 10[16.7 µM] | .
